The structures appear in SMILES notation. Active and inactive are the calls of the source. How the source made its calls: active means hit-call score of the fitted dose curve at least 0.9, where 1 is the maximum; inactive means score below 0.9.

In PubChem BioAssay (EPA / NIEHS) one finds AC50 and outcome data, which are given here for four molecules.

Assay [1] in a line: CEETOX_H295R_11DCORT: CeeTox H295R High-throughput Steroidogenesis Assay for 11-Deoxycortisol (11DCORT) (AID 2283432).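 On AC50: 11-deoxycortisol secreted into the medium measured by LC-MS/MS.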 The conditions noted are these: actives raise or lower the signal. An outline of the steps: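 H295R cells prestimulated 48 h with 10 uM forskolin, then exposed 48 h to chemical in 0.1% DMSO. 11-Deoxycortisol in medium quantified by HPLC-MS/MS after MTBE extraction; bidirectional fit versus DMSO. MTT viability read in same wells.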

Assay [2] in a line: CEETOX_H295R_OHPREG: CeeTox H295R High-throughput Steroidogenesis Assay for OH-Pregnenolone (OHPREG) (AID 2283434). Particulars: actives raise or lower the signal. An outline of the steps: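 H295R cells pre-stimulated 48 h with 10 uM forskolin, then exposed 48 h to chemical in 0.1% DMSO. 17alpha-hydroxypregnenolone in medium quantified by MTBE extraction and HPLC-MS/MS; bidirectional fit versus DMSO, viability checked by MTT.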

Assay [3] in a line: CEETOX_H295R_ANDR: CeeTox H295R High-throughput Steroidogenesis Assay for Androstenedione (ANDR) (AID 2283436). Particulars: actives raise or lower the signal. In outline: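 H295R cells, following OECD 456 with minor changes, exposed to chemicals for 48 h. Androstenedione in the medium was quantified by HPLC-MS/MS after MTBE extraction. Fitting was bidirectional versus DMSO; chemicals were diluted until MTT viability was ≥70%.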

The nature of assay [4]: CEETOX_H295R_CORTIC: CeeTox H295R High-throughput Steroidogenesis Assay for Corticosterone (CORTIC) (AID 2283437).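 Further: corticosterone secreted into medium quantified by mass spectrometry.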 The conditions noted are these: actives raise or lower the signal. An outline of the steps: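 H295R adrenal cells prestimulated 48 hours with 10 uM forskolin, then exposed 48 hours to chemical in 0.1% DMSO. Corticosterone in medium measured by HPLC-MS/MS after MTBE extraction; MTT viability in the same wells; bidirectional fit versus DMSO.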

Assay [5] in a line: CEETOX_H295R_CORTISOL: CeeTox H295R High-throughput Steroidogenesis Assay for Cortisol (AID 2283438).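 Further: cortisol secreted into medium quantified by LC-MS/MS.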 Particulars: actives raise or lower the signal. In outline:
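H295R human adrenal cells were prestimulated 48 h with 10 uM forskolin, then exposed 48 h to test chemical (0.1% DMSO final). Medium cortisol was quantified by HPLC-MS/MS after MTBE extraction; bidirectional fitting relative to DMSO baseline.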

Assay [6] is described as follows: CEETOX_H295R_DOC: CeeTox H295R High-throughput Steroidogenesis Assay for DOC (AID 2283439). The conditions noted are these: actives raise or lower the signal. In outline:
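H295R adrenal cells prestimulated 48 h with 10 uM forskolin, then exposed 48 h to test chemical (0.1% DMSO final). Medium 11-deoxycorticosterone extracted with MTBE, quantified by HPLC-MS/MS; bidirectional fit versus DMSO baseline; MTT viability in same wells.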

Assay [7] is described as follows: CEETOX_H295R_ESTRADIOL: CeeTox H295R High-throughput Steroidogenesis Assay for Estradiol (AID 2283440).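 Further: estradiol secreted into medium quantified by LC-MS/MS after dansyl derivatisation.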 Particulars: actives raise or lower the signal. In outline: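 H295R, 48 h forskolin (10 uM) prestim → 48 h compound, 0.1% DMSO final. Estradiol in medium: MTBE extraction, dansyl chloride derivatization, LC-MS/MS. Fit bidirectional vs DMSO baseline; MTT viability in same wells.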

The nature of assay [8]: CEETOX_H295R_ESTRONE: CeeTox H295R High-throughput Steroidogenesis Assay for Estrone (AID 2283441).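 Further: estrone secreted into medium measured by LC-MS/MS after dansyl derivatization.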 The conditions noted are these: actives raise or lower the signal. An outline of the steps:
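H295R cells; 48 h forskolin (10 uM) prestimulation; 48 h compound exposure, 0.1% DMSO final. Medium estrone: MTBE extraction, dansyl derivatization, HPLC-MS/MS. Bidirectional fit vs DMSO.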

Assay [9] can be described thus: CEETOX_H295R_PROG: CeeTox H295R High-throughput Steroidogenesis Assay for Progesterone (PROG) (AID 2283442).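 On AC50: human H295R adrenal cells primed with 10 µM forskolin before dosing.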 The conditions noted are these: actives raise or lower the signal. In outline:
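Progesterone read-out: HPLC-MS/MS on MTBE extracts of conditioned medium after 48 h chemical exposure of forskolin-primed (10 uM, 48 h) H295R cells. Gain or loss of signal was fitted relative to DMSO baseline.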

Read-out in assay [10]: Tumor necrosis factor receptor superfamily member 6 (Homo sapiens) (UniProt P25445)
The assay is described as follows: LTEA_HepaRG_FAS: Life Technologies and Expression Analysis (LTEA) Assay for Fas cell surface death receptor (FAS) using HepaRG (AID 2283447). Particulars: mRNA level, 48 h; actives raise or lower the signal. An outline of the steps:
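Differentiated HepaRG cells in serum-free induction medium were exposed 48 h to 8 half-log concentrations up to 100 uM in 0.5% DMSO, in duplicate. FAS mRNA was measured by qRT-PCR normalised to ACTB, GAPDH and POLR2A; bidirectional fit versus DMSO.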

Read-out in assay [11]: Fatty acid synthase (Homo sapiens) (UniProt P49327)
The assay is described as follows: LTEA_HepaRG_FASN: Life Technologies and Expression Analysis (LTEA) Assay for Fatty Acid Synthase (FASN) using HepaRG (AID 2283448). Particulars: mRNA level, 48 h; actives raise or lower the signal. In outline:
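Differentiated human HepaRG cells were exposed for 48 h in serum-free induction medium to eight half-log concentrations up to 100 uM in 0.5% DMSO, in duplicate. FASN mRNA was quantified by TaqMan qRT-PCR, normalized to ACTB/GAPDH/POLR2A, and fitted bidirectionally against DMSO.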

Read-out in assay [12]: Cyclin Dependent Kinase Inhibitor 1A (CDKN1A), CDKN1A (gene 1026)
The assay can be described thus: LTEA_HepaRG_CDKN1A: Life Technologies and Expression Analysis (LTEA) Assay for Cyclin Dependent Kinase Inhibitor 1A (CDKN1A) using HepaRG (AID 2283450). Particulars: mRNA level, 48 h; actives raise or lower the signal. An outline of the steps: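 HepaRG, 48 h dosing, 8-pt half-log series from 100 uM top, 0.5% DMSO vehicle, duplicates. Readout: TaqMan qRT-PCR of CDKN1A transcript, housekeeping-normalized (ACTB, GAPDH, POLR2A). Up/down curve fit relative to DMSO.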

Read-out in assay [13]: Cyclin D1 (CCND1), CCND1 (gene 595)
The assay is described as follows: LTEA_HepaRG_CCND1: Life Technologies and Expression Analysis (LTEA) Assay for Cyclin D1 (CCND1) using HepaRG (AID 2283451). Particulars: mRNA level, 48 h; actives raise or lower the signal. In outline: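 qRT-PCR (Fluidigm 96.96 array) read-out of transcript level, housekeeping-normalized (ACTB/GAPDH/POLR2A). HepaRG cells, 48 h chemical exposure, 8-point half-log series from 100 uM, 0.5% DMSO vehicle; gain or loss relative to DMSO baseline.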

Read-out in assay [14]: catalase (CAT), CAT (gene 847)
The assay is described as follows: LTEA_HepaRG_CAT: Life Technologies and Expression Analysis (LTEA) Assay for catalase (CAT) using HepaRG (AID 2283452). Particulars: mRNA level, 48 h; actives raise or lower the signal. An outline of the steps:
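HepaRG cells in serum-free induction medium, 0.5% DMSO vehicle, exposed 48 h in duplicate over 8 half-log concentrations from 100 uM. CAT mRNA measured by qRT-PCR, normalized to ACTB, GAPDH, POLR2A; bidirectional fit versus DMSO.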

Read-out in assay [15]: flavin-containing dimethylaniline monooxygenases 3 (FMO3), FMO3 (gene 2328)
The assay is described as follows: LTEA_HepaRG_FMO3: Life Technologies and Expression Analysis (LTEA) Assay for flavin-containing dimethylaniline monooxygenases 3 (FMO3) using HepaRG (AID 2283453).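 On AC50: FMO3 transcript by TaqMan qRT-PCR normalized to ACTB GAPDH and POLR2A.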 Particulars: mRNA level, 48 h; actives raise or lower the signal. An outline of the steps: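 HepaRG, 48 h exposure, 8-pt half-log series from 100 uM, 0.5% DMSO vehicle, duplicates; FMO3 transcript by Fluidigm TaqMan qRT-PCR, housekeeping-normalized; gain/loss fit vs DMSO.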

Read-out in assay [16]: Cytochrome P450 (CYP1A1), CYP1A1 (gene 1543)
The assay is described as follows: LTEA_HepaRG_CYP1A1: Life Technologies and Expression Analysis (LTEA) Assay for Cytochrome P450 (CYP1A1) using HepaRG (AID 2283454). The conditions noted are these: mRNA level, 48 h; actives raise or lower the signal. In outline:
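qRT-PCR read-out: CYP1A1 transcript normalized to three housekeeping genes, fitted bidirectionally against 0.5% DMSO vehicle baseline. Human HepaRG cells, 48 h chemical exposure, 8-point half-log series topping at 100 uM.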

Read-out in assay [17]: CFLAR gene, CFLAR (gene 8837)
The assay is described as follows: LTEA_HepaRG_CFLAR: Life Technologies and Expression Analysis (LTEA) Assay for CFLAR gene using HepaRG (AID 2283455). The conditions noted are these: mRNA level, 48 h; actives raise or lower the signal. In outline: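 Differentiated HepaRG cells in serum-free induction medium were exposed 48 h in duplicate to eight half-log concentrations up to 100 uM in 0.5% DMSO; mRNA measured by TaqMan qRT-PCR, normalized to ACTB, GAPDH, POLR2A; bidirectional fitting versus DMSO.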

Read-out in assay [18]: Forkhead box O1 (FOXO1), FOXO1 (gene 2308)
The assay is described as follows: LTEA_HepaRG_FOXO1: Life Technologies and Expression Analysis (LTEA) Assay for Forkhead box O1 (FOXO1) using HepaRG (AID 2283456). Particulars: mRNA level, 48 h; actives raise or lower the signal. An outline of the steps: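 Differentiated HepaRG cells, in serum-free induction medium with 0.5% DMSO, exposed 48 h in duplicate to 8-point half-log series from 100 uM. FOXO1 mRNA measured by TaqMan qRT-PCR, normalized to ACTB, GAPDH, POLR2A; bidirectional fit versus DMSO.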

Assay [19] can be described thus: CEETOX_H295R_TESTO: CeeTox H295R High-throughput Steroidogenesis Assay for Testosterone (TESTO) (AID 2283457). The conditions noted are these: actives raise or lower the signal. In outline:
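Readout: testosterone quantified by HPLC-MS/MS (C18, ESI positive) after MTBE liquid-liquid extraction of culture medium. Cells were H295R, 48 h chemical exposure per OECD 456 with modifications. Gain or loss of signal fitted relative to DMSO.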

Read-out in assay [20]: Cyclin D2 (CCND2), CCND2 (gene 894)
The assay can be described thus: LTEA_HepaRG_CCND2: Life Technologies and Expression Analysis (LTEA) Assay for Cyclin D2 (CCND2) using HepaRG (AID 2283449).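 Further: CCND2 transcript measured by TaqMan qRT-PCR and normalised to three housekeeping genes.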 The conditions noted are these: mRNA level, 48 h; actives raise or lower the signal. An outline of the steps:
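Chemicals in 0.5% DMSO, eight half-log concentrations from 100 uM top, were applied in duplicate for 48 h to human HepaRG cells in serum-free induction medium. CCND2 mRNA by TaqMan qRT-PCR, normalised to ACTB/GAPDH/POLR2A; bidirectional fit versus DMSO.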

Sequence of Fatty acid synthase (Homo sapiens) (P49327 whole entry, looked up): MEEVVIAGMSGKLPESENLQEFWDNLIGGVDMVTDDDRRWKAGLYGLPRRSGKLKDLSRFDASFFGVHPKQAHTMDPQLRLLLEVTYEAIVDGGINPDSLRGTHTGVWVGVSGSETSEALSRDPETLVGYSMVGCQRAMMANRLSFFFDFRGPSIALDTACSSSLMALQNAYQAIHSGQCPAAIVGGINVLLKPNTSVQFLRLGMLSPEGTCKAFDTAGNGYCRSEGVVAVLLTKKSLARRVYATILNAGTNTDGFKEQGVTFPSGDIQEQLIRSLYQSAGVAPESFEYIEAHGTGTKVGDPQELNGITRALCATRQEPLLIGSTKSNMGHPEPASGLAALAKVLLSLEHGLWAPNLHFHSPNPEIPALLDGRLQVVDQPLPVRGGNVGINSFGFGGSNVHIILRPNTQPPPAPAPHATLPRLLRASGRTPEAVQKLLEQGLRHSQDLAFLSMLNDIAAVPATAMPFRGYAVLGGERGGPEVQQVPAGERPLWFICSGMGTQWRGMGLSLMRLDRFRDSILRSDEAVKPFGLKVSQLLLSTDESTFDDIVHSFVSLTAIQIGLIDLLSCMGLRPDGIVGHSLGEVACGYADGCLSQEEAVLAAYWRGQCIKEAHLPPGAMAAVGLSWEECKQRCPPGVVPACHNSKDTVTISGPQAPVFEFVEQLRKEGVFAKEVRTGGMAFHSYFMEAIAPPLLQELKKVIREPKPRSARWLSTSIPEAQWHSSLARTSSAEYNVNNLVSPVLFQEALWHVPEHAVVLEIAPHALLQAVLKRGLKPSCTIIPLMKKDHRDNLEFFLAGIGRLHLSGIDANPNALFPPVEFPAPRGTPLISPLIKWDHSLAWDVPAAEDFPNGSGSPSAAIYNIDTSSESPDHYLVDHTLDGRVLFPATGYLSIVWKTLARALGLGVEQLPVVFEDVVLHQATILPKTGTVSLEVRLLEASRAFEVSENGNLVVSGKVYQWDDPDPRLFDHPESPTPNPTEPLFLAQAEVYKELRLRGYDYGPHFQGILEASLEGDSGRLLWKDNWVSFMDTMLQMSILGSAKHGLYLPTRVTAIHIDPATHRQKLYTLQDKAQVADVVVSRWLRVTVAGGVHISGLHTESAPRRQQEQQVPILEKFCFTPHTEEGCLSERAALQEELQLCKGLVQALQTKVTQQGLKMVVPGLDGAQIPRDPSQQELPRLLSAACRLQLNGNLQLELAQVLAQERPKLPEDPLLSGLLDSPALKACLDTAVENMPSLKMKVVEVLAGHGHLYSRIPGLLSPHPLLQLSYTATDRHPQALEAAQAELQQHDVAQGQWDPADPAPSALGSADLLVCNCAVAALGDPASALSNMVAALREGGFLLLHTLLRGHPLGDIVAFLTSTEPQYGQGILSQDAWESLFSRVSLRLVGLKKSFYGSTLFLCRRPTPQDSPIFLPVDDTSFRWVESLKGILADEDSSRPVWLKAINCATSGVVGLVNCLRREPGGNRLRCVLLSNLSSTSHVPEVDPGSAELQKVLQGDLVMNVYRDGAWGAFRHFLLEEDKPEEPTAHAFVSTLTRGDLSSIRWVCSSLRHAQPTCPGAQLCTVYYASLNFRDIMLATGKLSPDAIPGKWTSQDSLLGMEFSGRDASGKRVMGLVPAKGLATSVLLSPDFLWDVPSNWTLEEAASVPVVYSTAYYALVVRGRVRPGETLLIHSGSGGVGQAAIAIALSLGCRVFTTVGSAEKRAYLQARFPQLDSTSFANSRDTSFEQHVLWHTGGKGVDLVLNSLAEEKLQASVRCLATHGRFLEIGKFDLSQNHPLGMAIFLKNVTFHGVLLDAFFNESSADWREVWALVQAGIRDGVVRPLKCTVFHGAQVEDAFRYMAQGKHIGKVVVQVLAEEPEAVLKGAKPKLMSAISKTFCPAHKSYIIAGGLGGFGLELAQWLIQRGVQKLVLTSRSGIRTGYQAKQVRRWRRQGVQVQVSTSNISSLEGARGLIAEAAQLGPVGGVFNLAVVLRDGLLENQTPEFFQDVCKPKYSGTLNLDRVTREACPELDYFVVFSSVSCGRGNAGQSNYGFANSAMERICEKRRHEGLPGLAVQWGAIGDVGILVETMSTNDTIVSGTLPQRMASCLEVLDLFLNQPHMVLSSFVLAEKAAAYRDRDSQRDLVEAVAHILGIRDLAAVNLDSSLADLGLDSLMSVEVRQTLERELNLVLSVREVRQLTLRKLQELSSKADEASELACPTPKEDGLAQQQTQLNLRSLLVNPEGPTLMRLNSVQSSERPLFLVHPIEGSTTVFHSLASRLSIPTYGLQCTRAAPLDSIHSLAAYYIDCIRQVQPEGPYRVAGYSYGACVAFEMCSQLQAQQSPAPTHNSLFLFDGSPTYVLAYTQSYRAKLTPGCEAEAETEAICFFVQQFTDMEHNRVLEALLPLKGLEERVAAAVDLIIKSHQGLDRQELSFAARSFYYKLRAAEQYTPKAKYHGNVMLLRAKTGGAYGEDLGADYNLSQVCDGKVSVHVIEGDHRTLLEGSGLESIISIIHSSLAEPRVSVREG

`C=CCc1cc(S(=O)(=O)c2ccc(O)c(CC=C)c2)ccc1O`: the AC50 (commonly the midpoint of the concentration-response curve, whichever way the signal moves) in assay [1] is 6.4 µM (active); in [2], 12.4 µM (active); in assay [4] it was 0.0971 µM (active); in [5], 5.57 µM (active); in [6], 0.673 µM (active); in assay [9], 0.351 µM (active). Besides, the AC50 is 81.4 µM (active) in assay [11]; 88.2 µM (active) in assay [13]; 71.6 µM (active) in assay [14]; 76.9 µM (active) in assay [15]; 79.6 µM (active) in assay [18]. The molecule was classed as inactive in [3], in [7], in assay [8], in assay [10], in [12] and in assay [16]. The result in [17] and in [19] was inactive.

Turning to `CC1(C)C(=O)N(Cl)C(=O)N1Cl`, the call in [10], in [11], in assay [20], in assay [12], in [13] and in [14] was inactive. Further, the call in assay [15], in assay [17] and in [18] was inactive. Further, in [16], the AC50 was 50 µM (active).

Regarding `CCCCCCCCN(C)C`, the molecule was classed as inactive in assay [1], in [2], in assay [4], in [5], in assay [6] and in assay [9]. The molecule was classed as inactive in assay [10], in [11], in assay [20], in assay [12], in assay [13] and in assay [14]. Also, the outcome in assay [15], in [16], in assay [17] and in assay [18] was inactive.

As for `CCc1cccc(CC)c1N`, the outcome in assay [10], in [11], in assay [20], in [12], in assay [13] and in [14] was inactive. Moreover, the molecule was classed as inactive in assay [15], in assay [17] and in assay [18]. Further, in [16], the half-maximal activity concentration (AC50) is 50 µM (active).
